Inconclusive results are not listed. Where a call stands in place of a potency, no number is given. Calls of active or inactive are those of the source. Calls come from the whole dose curve; as a rule, active = well fitted cell-killing curve with a large enough effect; inconclusive = small, poorly fitted or top-dose-only effect, or effect the other way; inactive = flat fitted curve, though single readings scatter.
Potency is the fitted concentration of half-maximal effect.

The assay relates to Tov112D. The experiment in a line: Primary qHTS to identify gynecologic anti-cancer compounds using libraries of approved drugs and bioactive compounds (AID 1345084). Note: nearly all actives have a fitted effect of over 55% in size. As to conditions: Gynecologic cancer cell panel viability, ATPlite luminescence, 48 h; series mostly up to 57.5 µM. The procedure, abridged: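 Cell viability after 48 h drug treatment, ATPlite luminescence readout; five doses.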
On the technique in general: qHTS replaces the single test concentration by a dilution series.
For the compound `O=C(NCCCN1CCC2(CC1)OCc1ccccc12)[C@H]1CCCN1Cc1ccccc1`, the Potency result was “inactive”.

In the case of `CC(C)c1cc(-c2ccc(F)c3ccccc23)nc(N)n1`, the Potency entry is “inactive”. Still for that read-out and setting: the value for `CC(C)NCCCn1c(Sc2cc3c(cc2I)OCO3)nc2c(N)ncnc21` was 0.891 µM (active). Still for that read-out and setting: the value for `CC(=O)OC1CC2(C)C(CCC(C)C23Cc2c(O)cc(CO)c(C=O)c2O3)C(C)(C)C1O` (stereo unspecified) was “inactive”. Still for that read-out and setting: the value for `CC(C)Oc1ccc(-c2cnc3c(-c4ccnc5ccccc45)cnn3c2)cc1` was “inactive”; that for `Cc1[nH]c(/C=C2\C(=O)Nc3cc(-c4ccccc4)ccc32)c(C)c1CCC(=O)O` was “inactive”; that for `CN(C)C(=O)NC1(c2ccccc2)CCN(CCC[C@]2(c3ccc(Cl)c(Cl)c3)CCCN(C(=O)c3ccccc3)C2)CC1` was “inactive”. `CC(=O)N[C@H]1[C@H](O[C@H]2CC[C@@]3(C)C(CC[C@]4(C)C3CC=C3C5CC(C)(C)CC[C@]5(C(=O)O)C(O)C[C@]34C)C2(C)C)O[C@H](CO[C@@H]2O[C@H](C)[C@H](O)[C@H](O)[C@H]2O[C@@H]2OC[C@@H](O)[C@H](O)[C@H]2O)[C@@H](O)[C@@H]1O` (stereo partly specified): the activity change, negative = cytotoxicity is -1.59% [at 11.6 µM] (inactive).

Regarding `Cc1cc(C)nc(SCC(=O)Nc2ncc(Cc3cccc4ccccc34)s2)n1`, the Potency result is “inactive”. For `COc1cccc(CN(C(=O)CC(C)(C)C)[C@H]2C[C@H](C(=O)N3CCNCC3)N(Cc3ccc4c(c3)OCO4)C2)c1`, the Potency result is “inactive”.

As to `Fc1ccc(N2CCN(CCC3OCCc4ccccc43)CC2)cc1` (stereo unspecified), the Potency entry is “inactive”. The same measure, in the same setting: with `O=C(NCc1ccccc1)c1ccc2c(=O)n(-c3cccc(C(F)(F)F)c3)c(=S)[nH]c2c1` the entry was “inactive”.

With `CN[C@@H]1[C@H](O[C@H]2[C@H](O[C@@H]3[C@@H](O)[C@H](O)[C@@H](N=C(N)N)[C@H](O)[C@H]3N=C(N)N)O[C@@H](C)[C@]2(O)CO)O[C@@H](CO)[C@H](O)[C@H]1O`, the Potency entry is “inactive”. With `CC1CCC(=O)CC(SCC(O)C(=O)O)CCC(=O)O1` (stereo unspecified), the Potency entry was “inactive”. With `C=C1CC[C@H]2C(=C)CC[C@H]3C(=C)C(=O)O[C@@H]3[C@@H]12`, the Potency result was “inactive”.

Turning to `C=C1C(=O)O[C@@H]2C=C(COC(C)=O)CC/C=C(\CO)CC[C@@H]12`, the Potency entry was “inactive”. The same measure, in the same setting: with `CC(=O)OC1C(=O)C2C3OCC4=C3[C@@](C)(CC[C@@H]4O)CC[C@]2(C)[C@H]1C(C)C` (stereo partly specified) the entry was “inactive”; with `O=c1[nH]c2cccc(N3CCN(Cc4ccc(-c5ccccc5)cc4)CC3)c2o1`, “inactive”. On the same count and under the same terms, with `Cc1nc(Nc2ccc(F)cc2)nc(N2CCc3ccccc3C2C)c1C` (stereo unspecified) the entry was “inactive”; with `C[C@@H](O[C@H]1OCCN(Cc2nn(P(=O)(O)O)c(=O)[nH]2)[C@H]1c1ccc(F)cc1)c1cc(C(F)(F)F)cc(C(F)(F)F)c1`, “inactive”; with `COC(=O)C[C@H]1[C@]2(C)C3=C(C)[C@H](c4ccoc4)C[C@H]3O[C@@H]2[C@H](O)C2[C@](C)(C(=O)OC)C=CC(=O)[C@@]21C` (stereo partly specified), “inactive”. The same measure, in the same setting: the value for `CC(=O)c1ccc2c(c1)[C@H](NC(=O)c1ccc(F)c(Cl)c1)[C@H](O)C(C)(C)O2` was “inactive”. On to `CC1OC(OC2C(O)COC(O[C@@H]3[C@@H](O)[C@@H](O)[C@H](OC4C(OC(=O)[C@]56CCC(C)(C)CC5C5=CCC7[C@@]8(C)C[C@H](O)[C@H](OC9OC(CO)C(O)C(O)C9O)[C@@](C)(CO)C8[C@H](O)C[C@@]7(C)[C@]5(C)CC6)OCC(O)C4O)O[C@H]3C)C2O)C(O)C(O)C1O` (stereo partly specified), for which the activity change, negative = cytotoxicity is -9.06% [at 6.55 µM] (inactive). As for `CC(=O)O[C@@]12CO[C@@H]1C[C@H](O)[C@@]1(C)C(=O)[C@H](O)C3=C(C)[C@@H](OC(=O)[C@H](O)[C@@H](NC(=O)OC(C)(C)C)c4ccccc4)C[C@@](O)([C@@H](OC(=O)c4ccccc4)C12)C3(C)C` (stereo partly specified), the Potency result is “inactive”. Same read-out and setting: with `Cc1c(C(=O)NCc2cccnc2)nn(-c2ccc(Cl)cc2Cl)c1-c1ccc(Cl)cc1` the entry was “inactive”; with `C=C1CCC[C@]2(C)CC/C(=C(/CO)C(=O)OC)C[C@@H]12`, “inactive”. The same measure, in the same setting: the value for `CC/C(C)=C/C(=O)OC1C(OC2(C)CCC3C(C4C(C)CCC42)C3(C)C)OC(C)C(O)C1O` (stereo unspecified) was “inactive”; that for `CC(C)[C@@H](c1ccc(C(F)(F)F)cc1CN(Cc1cc(C(F)(F)F)cc(C(F)(F)F)c1)c1nnn(C)n1)N1CCC(C(=O)O)CC1` was “inactive”. Same read-out and setting: with `O=C(O)c1ccc(S(=O)(=O)N(Cc2ccc(OC(F)(F)F)cc2)c2ncc(C(F)(F)F)cc2Cl)cc1` the entry was “inactive”; with `COc1ccc(OC)c(-c2ccc(NC(=O)c3ccncc3F)cc2)c1`, “inactive”. Consider `C[C@H]1CC[C@@]2(OC1)O[C@H]1CC3C4CC[C@H]5C[C@@H](O)CC[C@]5(C)C4=CC(=O)[C@]3(C)[C@H]1[C@@H]2C` (stereo partly specified), for which the Potency result was “inactive”.

The values are drawn from PubChem BioAssay (NCATS).
